# Data: PubChem BioAssay (NCATS)
# Where “and” joins values, the source holds several entries; their conditions need not be identical. Equal values may be shown once. Results filed as inconclusive are left out. Where a call stands in place of a potency, no number is given. Values without a mark were called inactive. Calls of active or inactive are those of the source. Calls come from the whole dose curve; as a rule, active = well fitted curve in the direction sought with a large enough effect; inconclusive = small, poorly fitted or top-dose-only effect, or another doubt; inactive = no such curve, though single readings can be large; an effect the other way counts as inactive or inconclusive.
# Legend:
# KB-3-1 = test: Cytotoxic Profiling of Annotated Libraries Using Quantitative High-Throughput Screening (AID 1296008); details: Five cell lines viability, CellTiter-Glo ATP luminescence, 48-72 h; max response: active compounds read low; note: nearly all actives have a fitted effect of over 60% in size
# Outline: (§1)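 Compounds were pin-transferred onto cells and incubated 48 or 72 hr at 37 degree Celsius, 95% humidity. CellTiter-Glo was added, plates sat 10 min at room temperature, then ATP-coupled luminescence was imaged as the viability read-out.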
# NIH3T3 [1] = test: as above; details: Five cell lines viability, CellTiter-Glo ATP luminescence, 48-72 h; max response: active compounds read low
# Outline: as §1
# MCC-13 = test: qHTS assay to identify novel small-molecules to repurpose for Merkel cell carcinoma treatment (AID 1296009); details: MCC and control cell lines, CellTiter-Glo viability, 72 h; series mostly up to 46 µM; note: nearly all actives have a fitted effect of over 60% in size; note: potency is the fitted concentration of half-maximal effect
# Outline: (§2)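 Viability readout: ATP luminescence (CellTiter-Glo) after 72 hr drug exposure at 37 degree celsius. Dose-response format was 8 points for NPC and 11 points for MIPE; data normalized to in-plate controls.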
# MKL-1 = test: as above; details: MCC and control cell lines, CellTiter-Glo viability, 72 h; series mostly up to 46 µM
# Outline: as §2
# MKL-2 = test: as above; details: MCC and control cell lines, CellTiter-Glo viability, 72 h; series mostly up to 46 µM
# Outline: as §2
# UISO = test: as above; details: MCC and control cell lines, CellTiter-Glo viability, 72 h; series mostly up to 46 µM
# Outline: as §2
# WaGa = test: as above; details: MCC and control cell lines, CellTiter-Glo viability, 72 h; series mostly up to 46 µM
# Outline: as §2
# C33A = test: Primary qHTS to identify gynecologic anti-cancer compounds using libraries of approved drugs and bioactive compounds (AID 1345084); details: Gynecologic cancer cell panel viability, ATPlite luminescence, 48 h; series mostly up to 57.5 µM; note: nearly all actives have a fitted effect of over 55% in size
# Outline: (§3)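 Cells, 1,000 per well, were allowed to settle for 16 h at 37 C before compound addition. Five concentrations were tested for 48 h, and viability was read by ATPlite luminescence after 15 min at room temperature.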
# CAOV3 = test: as above; details: Gynecologic cancer cell panel viability, ATPlite luminescence, 48 h; series mostly up to 57.5 µM
# Outline: as §3
# CASKI = test: as above; details: Gynecologic cancer cell panel viability, ATPlite luminescence, 48 h; series mostly up to 57.5 µM
# Outline: as §3
# Es-2 = test: as above; details: Gynecologic cancer cell panel viability, ATPlite luminescence, 48 h; series mostly up to 57.5 µM
# Outline: as §3
# HeLa = test: as above; details: Gynecologic cancer cell panel viability, ATPlite luminescence, 48 h; series mostly up to 57.5 µM
# Outline: as §3
# Hek293T = test: as above; details: Gynecologic cancer cell panel viability, ATPlite luminescence, 48 h, control line for the selectivity index; series mostly up to 57.5 µM
# Outline: as §3
# JEG-3 = test: as above; details: Gynecologic cancer cell panel viability, ATPlite luminescence, 48 h; series mostly up to 57.5 µM
# Outline: as §3
# OV90 = test: as above; details: Gynecologic cancer cell panel viability, ATPlite luminescence, 48 h; series mostly up to 57.5 µM
# Outline: as §3
# PA-1 = test: as above; details: Gynecologic cancer cell panel viability, ATPlite luminescence, 48 h; series mostly up to 57.5 µM
# Outline: as §3
# MCC-26 = test: qHTS assay to identify novel small-molecules to repurpose for Merkel cell carcinoma treatment (AID 1296009); details: MCC and control cell lines, CellTiter-Glo viability, 72 h; series mostly up to 46 µM; note: nearly all actives have a fitted effect of over 60% in size; note: potency is the fitted concentration of half-maximal effect
# Outline: as §2
# NIH3T3 [2] = test: as above; details: MCC and control cell lines, CellTiter-Glo viability, 72 h; at 44.8 µM (top of the series)
# Outline: as §2
# HACAT = test: as above; details: MCC and control cell lines, CellTiter-Glo viability, 72 h; at 44.8 µM (top of the series) unless noted
# Outline: as §2
SMILES,max response (KB-3-1),max response (NIH3T3 [1]) [%],Potency (MCC-13),Potency (MKL-1),Potency (MKL-2),Potency (UISO),Potency (WaGa),Potency (C33A),Potency (CAOV3),Potency (CASKI),Potency (Es-2),Potency (HeLa),Potency (Hek293T),Potency (JEG-3),Potency (OV90),Potency (PA-1),Potency (MCC-26),outcome (NIH3T3 [1]),outcome (NIH3T3 [2]),outcome (HACAT)
CCCCC(CC)COC(=O)c1ccc(N(C)C)cc1 (centres undefined),0.633%,4.63,inactive,inactive,inactive,inactive,inactive,inactive,inactive,inactive,inactive,inactive,inactive,inactive,inactive,inactive,,,,
c1ccc(CC2=NCCN2)cc1,-6.13%,-5.64,inactive,inactive,,inactive,,inactive,inactive,inactive,inactive,inactive,inactive,inactive,inactive,inactive,inactive,,,
CC(=O)OCC1=C(C(=O)O)N2C(=O)[C@@H](NC(=O)CSc3ccncc3)[C@H]2SC1,2.34%,1.18,inactive,inactive,,inactive,,inactive,inactive,inactive,inactive,inactive,inactive,inactive,inactive,inactive,inactive,,,
CNCCc1ccccn1,5.51%,-2.69,inactive,inactive,inactive,inactive,inactive,inactive,inactive,inactive,inactive,inactive,inactive,inactive,inactive,inactive,,,,
Oc1ccccc1C=NCc1ccccc1,-4.65%,,inactive,inactive,inactive,inactive,inactive,inactive,inactive,inactive,inactive,inactive,inactive,inactive,,,,inactive,inactive,
O=C(Nc1ccc([N+](=O)[O-])cc1)Nc1ccc([N+](=O)[O-])cc1,-1.19%,,inactive,inactive,inactive,inactive,inactive,inactive,,inactive,inactive,inactive,inactive,inactive,inactive,inactive,,,,inactive
CC(C)[N+](C)(C)CC(O)COc1cccc2ccccc12 (centres undefined),-4.04%,-0.944,inactive,inactive,inactive,inactive,,inactive,inactive,inactive,inactive,inactive,inactive,inactive,inactive,inactive,,,,
O=C(CCCN1CC=C(n2c(=O)[nH]c3ccccc32)CC1)c1ccc(F)cc1,3.95% and 1.87%,-10.6,,inactive,inactive,26.6 µM (active),,inactive,,inactive,inactive,inactive,inactive,inactive,,,inactive,,,
